Test results: the supplement of paper PMC6522484
Where a name gives a salt, the structure may show the parent alone. ± gives the standard deviation of the averaged measurements.

Key:
DLD1 [1] = assay: cell viability (CellTiter-Glo) relative to plate median (fraction of plate median); higher = more viable cells; details: 10 µM, treatment time 24 h
Outline: (§1)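 Colorectal cancer cells expressing a stably transduced lentiviral TCF/Wnt firefly luciferase reporter were treated in 384-well plates with kinase inhibitor library compounds at a final 10 µM for 24 h. Firefly luciferase or CellTiterGlo luminescence was then read on parallel plates. Well signals were normalised to the plate median (webcellHTS2, additive, no log transformation) and averaged over two independent replicates.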

HCT116 [2] = assay: as above; details: 10 µM; treatment time 24 h; reporter: TCF4/Wnt
Outline: as §1

SW480 [3] = assay: as above; details: 10 µM; treatment time 24 h; reporter: 7TFP
Outline: as §1

DLD1 [4] = assay: TCF/Wnt firefly luciferase reporter signal relative to plate median (fraction of plate median); higher = higher Wnt reporter signal; details: 10 µM, treatment time 24 h
Outline: as §1

HCT116 [5] = assay: as above; details: 10 µM; treatment time 24 h; reporter: TCF4/Wnt
Outline: as §1

SW480 [6] = assay: as above; details: 10 µM; treatment time 24 h; reporter: 7TFP
Outline: as §1

| SMILES | cell viability (DLD1 [1]; reporter: 7TFP) | cell viability (DLD1 [1]; reporter: TCF4/Wnt) | cell viability (HCT116 [2]) | cell viability (SW480 [3]) | TCF/Wnt firefly luciferase reporter signal (DLD1 [4]; reporter: 7TFP) | TCF/Wnt firefly luciferase reporter signal (DLD1 [4]; reporter: TCF4/Wnt) | TCF/Wnt firefly luciferase reporter signal (HCT116 [5]) | TCF/Wnt firefly luciferase reporter signal (SW480 [6]) |
| --- | --- | --- | --- | --- | --- | --- | --- | --- |
| Clc1ccc(Nc2nnc(Cc3ccncc3)c3ccccc23)cc1 [Vatalanib dihydrochloride (PTK787)] | 0.9675 ± 0.0021 | 0.978 ± 0.011 | 1.08 ± 0.13 | 0.925 ± 0.011 | 0.852 ± 0.038 | 0.965 ± 0.13 | 0.899 ± 0.11 | 0.957 ± 0.089 |
| C=CC(=O)Nc1cc2c(Nc3ccc(F)c(Cl)c3)ncnc2cc1OCCCN1CCOCC1 [CI-1033 (Canertinib)] | 0.868 ± 0.016 | 0.854 ± 0.068 | 0.968 ± 0.059 | 1.03 ± 0.035 | 0.353 ± 0.013 | 0.601 ± 0.096 | 1 ± 0.19 | 0.771 ± 0.32 |
| C#Cc1cccc(Nc2ncnc3cc(OCCOC)c(OCCO)cc23)c1 | 0.923 ± 0.073 | 0.988 ± 0.045 | 1.22 ± 0.064 | 0.961 ± 0.013 | 0.821 ± 0.11 | 0.819 ± 0.14 | 0.804 ± 0.012 | 1.05 ± 0.098 |
| CCCNC(=O)Nc1ccc(Oc2ncnc3cc(OC)c(OC)cc23)cc1Cl | 1.15 ± 0.085 | 1.02 ± 0.03 | 1.15 ± 0.035 | 0.9145 ± 0.005 | 1.2 ± 0.085 | 1.11 ± 0.085 | 1.04 ± 0.042 | 0.975 ± 0.14 |
| Cc1cc(Nc2cc(N3CCN(C)CC3)nc(Sc3ccc(NC(=O)C4CC4)cc3)n2)n[nH]1 [VX-680 (MK-0457, Tozasertib)] | 1.12 ± 0.18 | 0.975 ± 0.078 | 1.02 ± 0.028 | 1.16 ± 0.021 | 0.773 ± 0.0014 | 0.776 ± 0.057 | 1.56 ± 0.13 | 1.11 ± 0.23 |
| CO[C@H]1C[C@@H]2CC[C@@H](C)[C@@](O)(O2)C(=O)C(=O)N2CCCC[C@H]2C(=O)O[C@H]([C@H](C)C[C@@H]2CC[C@@H](OP(C)(C)=O)[C@H](OC)C2)CC(=O)[C@H](C)/C=C(\C)[C@@H](O)[C@@H](OC)C(=O)[C@H](C)C[C@H](C)/C=C/C=C/C=C/1C [Deforolimus (Ridaforolimus)] | 0.979 ± 0.086 | 1.08 ± 0.092 | 0.979 ± 0.044 | 1.27 ± 0.021 | 0.844 ± 0.022 | 1.02 ± 0.24 | 0.799 ± 0.43 | 1.11 ± 0.39 |
| COc1cc2c(N3CCN(C(=O)Nc4ccc(OC(C)C)cc4)CC3)ncnc2cc1OCCCN1CCCCC1 [Tandutinib (MLN518)] | 1.09 ± 0.05 | 1.1 ± 0.085 | 1.09 ± 0.028 | 1.11 | 0.956 ± 0.12 | 1.03 ± 0.028 | 1.08 ± 0.035 | 1.33 ± 0.05 |
| FC(F)(F)c1ccc(Nc2nc3ccc(Oc4ccnc(-c5ncc(C(F)(F)F)[nH]5)c4)cc3[nH]2)cc1 [Raf265 derivative] | 1.1 | 1.07 ± 0.014 | 1.2 ± 0.21 | 0.975 ± 0.12 | 1.11 ± 0.085 | 1.16 ± 0.085 | 0.912 ± 0.28 | 0.81 ± 0.44 |
| CN(C)Cc1cccc(N/C(=C2\C(=O)Nc3cc(C(N)=O)ccc32)c2ccccc2)c1 | 1.15 ± 0.13 | 1.09 ± 0.057 | 1.09 ± 0.028 | 1.085 ± 0.0071 | 0.977 ± 0.23 | 0.982 ± 0.12 | 1.05 ± 0.095 | 1.14 ± 0.035 |
| CCCCOc1c(C(=O)c2c(F)cc(C)cc2F)c[nH]c2nncc1-2 | 1.075 ± 0.0071 | 1.02 | 1.13 ± 0.085 | 0.862 ± 0.067 | 0.489 ± 0.005 | 0.617 ± 0.071 | 0.879 ± 0.098 | 0.391 ± 0.12 |
| O=C(Nc1ccc(OC(F)(F)F)cc1)c1sccc1NCc1ccnc2ccccc12 | 1.01 ± 0.023 | 0.924 ± 0.025 | 1.21 ± 0.035 | 0.971 ± 0.13 | 1.08 ± 0.15 | 0.97 ± 0.085 | 0.842 ± 0.62 | 0.864 ± 0.48 |
| CCc1cccc(CC)c1NC(=O)N1Cc2[nH]nc(NC(=O)c3ccc(N4CCN(C)CC4)cc3)c2C1 | 1.05 ± 0.2 | 1.055 ± 0.0071 | 0.954 ± 0.093 | 1.1 ± 0.078 | 1.26 ± 0.014 | 1.09 ± 0.057 | 0.996 ± 0.19 | 0.794 ± 0.039 |
| Fc1cc(-c2cccc3ncc(-c4cnn(C5CCNCC5)c4)nc23)cc(F)c1CN1CCOCC1 | 0.974 ± 0.14 | 0.981 ± 0.055 | 1.01 ± 0.055 | 1.05 ± 0.12 | 1.04 ± 0.19 | 1.02 ± 0.089 | 0.967 ± 0.076 | 1.52 |
| CNC(=O)c1ccc(-c2cnc3ncc(Cc4ccc5ncccc5c4)n3n2)cc1F | 0.987 ± 0.089 | 0.931 ± 0.043 | 1.22 ± 0.2 | 0.8805 ± 0.0064 | 1.07 ± 0.078 | 1.14 ± 0.16 | 0.899 ± 0.02 | 0.652 ± 0.26 |
| CC1(C)CNc2cc(NC(=O)c3cccnc3NCc3ccncc3)ccc21 [Motesanib Diphosphate] | 1.015 ± 0.0071 | 0.978 ± 0.074 | 1.08 ± 0.021 | 0.8805 ± 0.0021 | 1.14 ± 0.12 | 0.952 ± 0.17 | 1.19 ± 0.19 | 0.971 ± 0.11 |
| NC1(Cc2ccc(Cl)cc2)CCN(c2ncnc3[nH]ccc23)CC1 | 1.18 ± 0.05 | 1.105 ± 0.0071 | 0.787 ± 0.073 | 1.02 ± 0.035 | 1.03 ± 0.045 | 0.886 ± 0.078 | 1.02 ± 0.32 | 1.01 ± 0.11 |
| FC(F)c1nc2ccccc2n1-c1nc(N2CCOCC2)nc(N2CCOCC2)n1 | 0.82 ± 0.08 | 0.835 ± 0.016 | 0.829 ± 0.042 | 1.065 ± 0.0071 | 0.673 ± 0.019 | 0.891 ± 0.11 | 1.01 ± 0.061 | 1.03 ± 0.17 |
| Oc1ccc(-c2nc(-c3ccc(F)cc3)c(-c3ccncc3)[nH]2)cc1 | 1.08 ± 0.064 | 1.04 ± 0.014 | 1.14 ± 0.021 | 0.916 ± 0.013 | 0.747 ± 0.27 | 0.85 ± 0.04 | 1.05 ± 0.035 | 0.792 ± 0.15 |
| CCc1cc2c(cc1N1CCC(N3CCOCC3)CC1)C(C)(C)c1[nH]c3cc(C#N)ccc3c1C2=O | 1.05 ± 0.071 | 0.995 ± 0.064 | 1.18 ± 0.26 | 0.853 ± 0.033 | 1.08 ± 0.078 | 1.05 ± 0.12 | 1.01 ± 0.17 | 0.638 ± 0.31 |
| COCCOc1ccc2c(c1)ncn2-c1ccc2cccc(N3CCC(N)CC3)c2n1 | 0.954 ± 0.11 | 1.14 ± 0.12 | 0.556 ± 0.16 | 1.05 ± 0.082 | 1.54 ± 0.16 | 2.17 ± 0.41 | 0.422 ± 0.12 | 1.71 ± 0.26 |
| CCOc1cc2ncc(C#N)c(Nc3ccc(F)c(Cl)c3)c2cc1NC(=O)/C=C/CN(C)C [Pelitinib (EKB-569)] | 1.02 | 0.875 ± 0.081 | 0.878 ± 0.021 | 1.28 ± 0.14 | 0.837 ± 0.16 | 1.01 ± 0.17 | 0.668 ± 0.071 | 1.08 ± 0.021 |
| CN(C)Cc1cccc(N=C(c2ccccc2)c2c(O)[nH]c3cc(C(=O)N(C)C)ccc23)c1 | 1.13 ± 0.057 | 0.947 ± 0.0014 | 1.13 ± 0.099 | 1.19 ± 0.035 | 0.966 ± 0.12 | 0.85 ± 0.061 | 1.11 ± 0.16 | 1.11 ± 0.014 |
